Most compounds without a hit are left out; they make up all but 2.3% or so of the library.
Exocytosis inh: LAMP-1 surface exposure blockers, TALL-104 cells – cell-based, flow cytometry, MLPCN library, primary screen; TALL-104 LAMP-1 surface exposure; cells stimulated with thapsigargin and PMA; inhibition, % at 10 µM; hit rate 0.66% among 360,000; AID 651702, 2012;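 active means inhibition above about 55%, limit read from the data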
NTR1 agonist: agonists of human NTR1, primary screen, imaging, U2OS cells, beta-arrestin-GFP, high content; Neurotensin receptor type 1 (Homo sapiens), P30989; NTR1-U2OS beta-arrestin-GFP spot imaging, agonist mode; activation, % at 20 µM; hit rate 0.17% among 330,000;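 active means activation at or above 40% of the spot to cytoplasm intensity ratio, with at least 20 cells analyzed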
B2AR ag: beta2AR agonists driving receptor internalization, primary screen, cell-based, FAP fluorogen, flow cytometry; hit rate 0.43% among 340,000; Am2.2-beta2AR cells; AID 504454, 2011; response, % (no concentration beside the values); Beta-2 adrenergic receptor (Homo sapiens), P07550;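 active means response above a set limit, near 3 SD of response in nonfluorescent compounds, cut at about 42% in these data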
m5-HT2A agonist: mouse Htr2a agonists via beta-arrestin recruitment, primary screen, cell-based, luminescence; CHO-K1 mHTR2A beta-arrestin complementation; percent of 30 µM serotonin response; hit rate 0.66% among 360,000; activation, % at 7.6 µM; 5-hydroxytryptamine receptor 2A (Mus musculus), P35363;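 active means activation above a run cutoff, the mean activation of all tested compounds plus 3 SD, cut at about 14% in these data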
ABHD5 PLIN5 PPI: ABHD5-PLIN5 interaction inhibitors, primary screen, cell lysate, split luciferase complementation, luminescence; Perilipin-5 (Homo sapiens) + 1-acylglycerol-3-phosphate O-acyltransferase ABHD5 (Homo …; Split G. princeps luciferase complementation, 4 h; inhibition, % at 4 µM; hit rate 0.78% among 360,000;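 active means inhibition above the mean inhibition across every tested compound plus 3 SD, cut at about 22% in these data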
MOR ag counter: OPRM1 agonists via beta-arrestin recruitment, confirmation, counter-screen for mouse HTR2A agonist project, cell-based, luminescence, single concentration; AID 624380, 2012; activation, % at 9.3 µM; U2OS OPRM1 beta-arrestin PathHunter; DMSO 0%, DAMGO 9.3 µM 100%; shares compounds with m5-HT2A agonist; hit rate 5.3% among 2,300;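 active means mean activation above the mean of DMSO-only wells plus 3 SD, cut at about 0.5% in these data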
Target sequence (P35372 whole entry, looked up): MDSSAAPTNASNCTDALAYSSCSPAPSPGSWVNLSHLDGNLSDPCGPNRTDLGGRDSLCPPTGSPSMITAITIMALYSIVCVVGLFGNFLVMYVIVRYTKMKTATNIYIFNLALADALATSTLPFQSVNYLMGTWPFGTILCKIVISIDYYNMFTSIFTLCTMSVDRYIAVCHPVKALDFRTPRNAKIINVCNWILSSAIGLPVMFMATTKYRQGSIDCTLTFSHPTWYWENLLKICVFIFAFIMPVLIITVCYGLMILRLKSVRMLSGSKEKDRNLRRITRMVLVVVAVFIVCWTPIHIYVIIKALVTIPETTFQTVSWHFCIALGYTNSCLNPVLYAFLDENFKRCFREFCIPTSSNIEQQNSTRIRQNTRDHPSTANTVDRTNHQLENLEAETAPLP
m5-HT2A ag conf: mouse HTR2A agonists, beta-arrestin recruitment, confirmation, cell-based, luminescence, CHO-K1 PathHunter, triplicate; shares compounds with m5-HT2A agonist; DMSO 0%, 30 µM serotonin 100%; activation, % at 7.6 µM; hit rate 19% among 2,300;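 active means mean activation across triplicates above the hit threshold derived in the original primary screen, cut at about 15% in these data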
A number is an active result; 0 = inactive; - = not tested or not shown.

SMILES	Exocytosis inh	NTR1 agonist	B2AR ag	m5-HT2A agonist	ABHD5 PLIN5 PPI	MOR ag counter	m5-HT2A ag conf
Cc1c(C2(O)CCCCC2)[nH]c2cc(C(F)(F)F)ccc12	0	0	0	19	0	1.0	0
COc1cc(OC)c2c(C)cc(=O)oc2c1C(CCN1CCN(c2ccccc2)CC1)c1ccc2c(c1)OCO2 (configuration not stated)	0	0	0	21	0	0	72
COc1cc(CC(=O)OCC(=O)N2C(C)CCCC2C)cc(OC)c1OC (configuration not stated)	0	0	0	0	0	-	-
CCOC(=O)N1CCN(C(c2ccc(F)cc2)c2sc3nc(C)nn3c2O)CC1 (configuration not stated)	0	0	0	32	0	0	0
Cc1ccsc1/C=N/n1c(COc2ccccc2)n[nH]c1=S	0	0	0	0	0	-	-
Cc1ccc(C2=N/C(=C\c3cccc(F)c3)C(=O)O2)cc1	0	0	0	0	0	-	-
O=C(O)c1nn(CC(=O)N(C2CCCCC2)C2CCCCC2)c(=O)c2ccccc12	0	0	0	32.6	0	0	0
CCn1c(N2CCN(S(=O)(=O)c3ccc(OC)cc3)CC2)nc2ccccc21	0	0	0	17	0	0	44
CC(C)C[C@H]1C(=O)N2CCC[C@H]2[C@]2(O)O[C@](NC(=O)C3C=C4c5cccc6[nH]c(Br)c(c56)C[C@H]4N(C)C3)(C(C)C)C(=O)N12 (some centres not stated)	0	0	0	48	0	0	174
COCCN1C[C@@H](CO)O[C@@H](n2cnc3c(NCc4ccc(F)cc4)ncnc32)C1	0	-	-	0	0	-	-
Cc1cc(S(=O)(=O)Nc2cccnc2)c(C)s1	0	0	0	20.7	0	0	0
COc1ccc(C(C)(C)C)cc1NC(=O)C1CC(=O)N(C2CCCC2)C1 (configuration not stated)	0	0	0	0	0	-	-
COc1cccc(-c2cc(C(=O)Nc3ccc(N(C)C(C)=O)cc3)c3cc(Br)ccc3n2)c1	0	0	0	0	0	-	-
Fc1ccc(C2=Nc3cccc4cccc(c34)N2)cc1	0	0	0	0	0	-	-
CCCCNc1c(-c2ccc(-c3cccc(Cl)c3)cc2)nc2ccccn12	0	0	0	0	0	-	-
Cc1cc(Cl)ccc1OCC(=O)OCC(=O)NC1CCCC1	0	0	0	15.6	0	0.5	0
CCOC(=O)[C@H]1[C@H]2COc3ccc(C)cc3[C@@H]2N2C(=O)CN(Cc3ccco3)C(=O)[C@@]12C	0	0	0	15.2	0	0	0
CCCc1nnc(NC(=O)CCC(=O)Nc2ccc(Br)cc2)s1	0	0	0	0	0	-	-
Cc1cc(C)cc(NC(=S)NN)c1	0	0	0	0	0	-	-
CCN(CC)S(=O)(=O)c1ccc(N2CCN(C)CC2)c(NC(=O)Nc2ccc(C)cc2)c1	0	0	0	0	0	-	-
CCOC(=O)c1ccccc1NC(=O)c1ccc2c(SCC(=O)O)c3c(nc2c1)CCCC3	0	0	0	15.0	0	0	0
Clc1ccc(CN2CCN(c3ccccc3)CC2)cn1	0	0	0	22.1	0	0	80.7
O=C(CCC(=O)Nc1cccnc1)Nc1cccnc1	0	0	0	0	0	-	-
COc1cc(/C=C(/C#N)c2nc3ccccc3[nH]2)ccc1OCc1ccc(C(=O)O)o1	0	0	0	19	0	1.7	0
CC(C)CC(N=Cc1c(O)c2ccccc2oc1=O)C(=O)O (configuration not stated)	0	0	0	0	0	-	-
SMILES	Exocytosis inh	NTR1 agonist	B2AR ag	m5-HT2A agonist	ABHD5 PLIN5 PPI	MOR ag counter	m5-HT2A ag conf
CC1CC(OC(=O)C2CCN(S(=O)(=O)c3ccc(F)cc3)CC2)C(=O)O1 (configuration not stated)	0	0	0	0	0	-	-
COc1cccc(C(=O)Nc2ccccc2N2CCCC2)c1	0	0	0	0	0	-	-
COc1ccc(NC(=O)CN(c2ccc(C(C)C)cc2)S(=O)(=O)c2c(C)noc2C)cc1OC	0	0	0	15	0	0	0
O=C(Nc1nnc(C2CC2)s1)c1cccc(S(=O)(=O)N2CC(c3ccccc3)CC2=O)c1 (configuration not stated)	0	0	0	17.1	0	0	0
Cc1cccc(C)c1NC(=O)c1cc(S(=O)(=O)N2CCc3ccccc32)cn1C	0	0	0	20.8	0	0	0
COC(=O)[C@H]1C[C@@]2(O)CN(S(=O)(=O)c3ccc(C)cc3)C[C@@]2(OC(=O)NCc2ccccc2F)C[C@H]1C(=O)OC	0	-	-	19.4	0	0	0
CCOC(=O)Cn1c(=O)c(-c2ccccc2NCc2ccccc2)nc2ccccc21	0	0	0	0	0	-	-
CC(=O)c1ccc(OCC(O)CN2CCN(c3ccccn3)CC2)cc1 (configuration not stated)	0	0	-	37.2	0	0	92.5
Cc1nc(S(=O)(=O)Nc2ccccc2C(=O)NCC2CC2)cn1C	0	0	0	0	0	-	-
COc1ccc(/C=C/C(=O)c2ccc3c(c2)OCO3)cc1OC	0	0	0	0	0	-	-
O=C(COc1ccc(Cl)cc1)NCCS(=O)(=O)N1CCN(c2ccccc2F)CC1	0	0	0	16.2	0	0	0
CN(C)S(=O)(=O)c1cccc(NC(=O)COc2ccc(S(=O)(=O)N3CCOCC3)cc2Cl)c1	0	0	0	0	0	-	-
COc1ccc(NC(=O)CCCOc2ccc(Cl)c(C)c2)cc1S(=O)(=O)N1CCOCC1	0	0	0	0	0	-	-
COc1ccccc1CCC(=O)Nc1cccc(S(=O)(=O)N2CCOCC2)c1	0	0	0	0	0	-	-
CC(Oc1ccc(Cl)cc1)C(=O)N(C)CC(=O)Nc1ccc(N2CCOCC2)cc1 (configuration not stated)	0	0	0	0	0	-	-
CC(Sc1ccc(Cl)cc1)C(=O)N(C)CC(=O)Nc1ccc(N2CCOCC2)cc1 (configuration not stated)	0	0	0	18.3	0	0	0
CCNC(=O)C1(C)CCCN1Cc1c(F)cccc1F (configuration not stated)	0	-	-	0	0	-	-
Cc1cccc(C)c1NC(=O)c1cn(-c2ccccc2)nc1-c1ccccc1	0	0	0	20.8	0	0	0
Fc1ccc(NC(=S)Nc2nccs2)cc1	0	0	0	0	0	-	-
O=C(O)C(Cc1ccccc1)N1C(=O)CCC1=O (configuration not stated)	0	0	0	0	0	-	-

Bioassay records from PubChem.
